# Experimental data as given in PubChem BioAssay (NCATS).
# A number with no mark means an inactive call. Results filed as inconclusive are left out. Active and inactive are the calls of the source. Unless noted, calls follow the shape of the dose curve; as a rule, active = well fitted curve in either direction with a large enough effect (not every such curve was filed as active); inconclusive = small, poorly fitted or top-dose-only effect, or another doubt; inactive = flat fitted curve, though single readings scatter.
# Tests used:
# [1] = target: Lysosomal acid glucosylceramidase (Homo sapiens) (UniProt P04062); experiment: Glucocerebrosidase-p2 (AID 348; in the data active = potency below about 10 µM; also: potency is read from the fitted curve at half-maximal effect); conditions: purified GBA, blue fluorogenic substrate, 40 min
# Method in brief: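 Compounds titrated from 0.6 nM upwards against 0.2 nM enzyme in pH 5.9 citric acid/KH2PO4, taurocholate, tween-20; blue fluorogenic substrate 80 uM, 40 min room temperature, stopped and read Ex 365/Em 440 for AC50.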
# [2] = AP1 Signaling Pathway (AID 357); conditions: ME-180 AP-1-bla reporter, EGF-induced, beta-lactamase ratio, 5 h; at 7.69 µM (top of the series) unless noted;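 also: ME-180 reporter cells stimulated with EGF at its EC50 level; % is scaled to controls: 0 for no effect and ±100 for the full control effect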
# Method in brief: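 Read-out was the 460nm/530nm emission ratio (excitation 405nm) after CCF4 loading for 2.5 hours at room temperature. Cells carried an AP-1-driven beta-lactamase reporter, were stimulated with EC50 EGF plus compound for 5 hours, and AC50 values came from titrations.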
# [3] = target: Cytochrome P450 1A2 (Homo sapiens) (UniProt P05177); experiment: p450-cyp1a2 (AID 410; calls by dose curve; also: potency is read from the fitted curve at half-maximal effect;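 as to activity change, negative = inhibition: -100% = full effect of reference inhibitor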); conditions: recombinant CYP1A2, luciferin-ME demethylation, luminescence; series mostly up to 11.4 µM
# Method in brief: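 Human CYP1A2 (20nM) demethylated Luciferin-ME at its Km (100uM) in 100mM KPO4. After 10 min compound preincubation, NADPH regeneration ran the reaction 60 min at room temperature. Luciferin was read by luminescence, normalized to 57 uM furafylline.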
# [4] = NFAT Signaling Pathway (AID 444); conditions: Jurkat NFAT-bla M1, carbachol, beta-lactamase ratio, 5 h; at 7.69 µM (top of the series) unless noted;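 also: carbachol stimulus at about its EC50 of 1 µM final; % is scaled to controls: 0 for no effect and ±100 for the full control effect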
# Method in brief: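 Jurkat cells carrying an NFAT-driven β-lactamase reporter and co-transfected muscarinic M1 receptor were treated with compound plus carbachol (1 uM final, an EC50 level) for 5 h at 37 °C. CCF4 loading followed for 1 h at RT; 460/530 nm ratio gave %activity.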
# [5] = Stat Signaling Pathway (AID 446); conditions: ME-180 SIE beta-lactamase reporter, IL-6 stimulated, 5 h; at 7.69 µM (top of the series) unless noted;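 also: ME-180 cervical cancer cells given 40 pM IL-6 alongside compound; SIE-controlled beta-lactamase reporter measured as 460/530 nm FRET emission ratio; % is scaled to controls: 0 for no effect and ±100 for the full control effect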
# Method in brief: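 Reporter line: ME-180 cervical carcinoma, SIE-beta-lactamase. Treatment: compound with 40 pM IL-6, 5 hrs, 37 C, in low-serum OPTI-MEM with 10 mM HEPES pH 7.3. Detection: 460/530 nm fluorescence.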
# [6] = target: Glucocorticoid receptor (Homo sapiens) (UniProt P04150); experiment: GR-GFP Redistribution (AID 450;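 active = compounds whose dose series gives a full or clear partial fitted curve of increased nuclear translocation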; also: potency is read from the fitted curve at half-maximal effect); conditions: U2OS GR-GFP nuclear translocation, laser cytometry, 2 h
# [7] = target: Glucocorticoid receptor (Homo sapiens) (UniProt P04150); experiment: GR-EFC Redistribution (AID 451; calls by dose curve; also: potency is read from the fitted curve at half-maximal effect); conditions: CHO-K1 GR-EFC translocation, beta-gal luminescence, 2 h
# Method in brief: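 CHO-K1 cells stably expressing nuclear-localized β-gal enzyme acceptor and GR fused C-terminally to the enzyme donor fragment; ligand-driven nuclear translocation restores β-gal by complementation. Compounds titrated up to 46 uM final, 2 h at 37 °C; luminescence read.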
# [8] = target: Mitogen-activated protein kinase 10 (Mus musculus) (UniProt Q61831); experiment: JNK3 AlphaScreen Assay (AID 530); conditions: JNK3 lysate, c-Jun phosphorylation; series mostly up to 11.4 µM;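 also: kinase came from lysate of stimulated human HepG2 cells; signal reports phosphorylation of biotinylated GST-cJun 1-79 at Ser73 with 10 µM ATP; % is scaled to controls: 0 for no effect and ±100 for the full control effect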
# Method in brief: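 JNK3 came from HepG2 lysates pre-activated with IL-1beta and TNF-alpha and phosphorylated biotinylated GST-cJun (1-79) at 10 uM ATP, pH 7.6, room temperature. Compounds were titrated. AlphaScreen signal used anti-phospho-cJun (Ser73) antibody.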
# [9] = target: 3',5'-cyclic-AMP phosphodiesterase 4B (Homo sapiens) (UniProt Q07343); experiment: qHTS Assay for Inhibitors of PDE-IV (AID 607; active = well fitted activation curve with a large enough effect in the main read-out, with a control signal flat, not every such curve was filed as active; also: % of control where 0% means no effect); conditions: HEK293 ACTOne CNG channel cells, membrane potential fluorescence; series mostly up to 22.9 µM
# Method in brief: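 Cell-based read-out of cAMP via a modified cyclic nucleotide-gated channel and membrane potential dye (535/590 nm) in HEK293 cells expressing PDE4 endogenously. Compounds tested up to 22.9 uM final; 100 uM RO 20-1724 reference.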
# [10] = target: Cytochrome P450 2C9 (Homo sapiens) (UniProt P11712); experiment: qHTS Assay for Inhibitors and Substrates of Cytochrome P450 2C9 (AID 883; active = well fitted curve in the direction sought with a large enough effect; an effect the other way counts as inactive or inconclusive; also: nearly all actives have a fitted effect of over 60% in size; also: potency is read from the fitted curve at half-maximal effect); conditions: recombinant CYP2C9, luciferin-H luminescence, 60 min; series mostly up to 11.4 µM
# Method in brief: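 Human CYP2C9 (10nM) hydroxylated Luciferin-H (100uM, at its KM) to luciferin in 25mM KPO4. Compound was preincubated 10 min at 37C, then NADPH regeneration started a 60 min reaction at 37C. Luminescence was read after detection reagent, normalized to 57uM sulphaphenazole.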
# [11] = target: Cytochrome P450 3A4 (Homo sapiens) (UniProt P08684); experiment: qHTS Assay for Inhibitors and Substrates of Cytochrome P450 3A4 (AID 884; active = well fitted curve in the direction sought with a large enough effect; an effect the other way counts as inactive or inconclusive; also: nearly all actives have a fitted effect of over 50% in size; also: potency is read from the fitted curve at half-maximal effect); conditions: recombinant CYP3A4, Luciferin-PPXE luminescence; series mostly up to 57.1 µM
# Method in brief: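 20 nM human CYP3A4 with 25 uM Luciferin-PPXE (at KM) in 200 mM KPO4, preincubated 10 min with compound; NADPH regeneration started a 60 min RT reaction. Luciferin detected by luminescence, normalized to 57 uM ketoconazole as full inhibition.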
# [12] = target: Cytochrome P450 3A4 (Homo sapiens) (UniProt P08684); experiment: qHTS Assay for Activators of Cytochrome P450 3A4 (AID 885; active = well fitted curve in the direction sought with a large enough effect; an effect the other way counts as inactive or inconclusive; also: nearly all actives have a fitted effect of over 65% in size); conditions: recombinant CYP3A4, Luciferin-PPXE luminescence, 60 min; series mostly up to 11.4 µM
# Method in brief: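 Signal was normalized against complete inhibition by 57 uM ketoconazole. The reaction used 20nM CYP3A4 with 25uM Luciferin-PPXE, 10-min compound preincubation and a 60-min NADPH-supported step at RT.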
# [13] = target: Cytochrome P450 2C19 (Homo sapiens) (UniProt P33261); experiment: qHTS Assay for Inhibitors and Substrates of Cytochrome P450 2C19 (AID 899; active = well fitted curve in the direction sought with a large enough effect; an effect the other way counts as inactive or inconclusive; also: nearly all actives have a fitted effect of over 60% in size; also: potency is read from the fitted curve at half-maximal effect); conditions: recombinant CYP2C19, luciferin-H EGE luminescence; series mostly up to 11.4 µM
# Method in brief: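 Human CYP2C19 (5nM) with Luciferin-H EGE at 10uM (its KM) in 50mM KPO4 was preincubated with compound for 10 min at 37C. NADPH regeneration started a 60 min 37C reaction. Luciferin was read by luminescence, normalized to 57uM ketoconazole.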
# [14] = target: Cytochrome P450 2D6 (Homo sapiens) (UniProt P10635); experiment: qHTS Assay for Inhibitors and Substrates of Cytochrome P450 2D6 (AID 891; active = well fitted curve in the direction sought with a large enough effect; an effect the other way counts as inactive or inconclusive;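 also: luciferin methyl ether substrate demethylated by CYP2D6 with NADPH regeneration; % is scaled to controls: 0 for no effect and ±100 for the full control effect; nearly all actives have a fitted effect of over 60% in size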); conditions: recombinant CYP2D6, luciferin-ME EGE luminescence; series mostly up to 11.4 µM
# Method in brief: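 Human CYP2D6 (5 nM) with 30 uM Luciferin-ME EGE (at Km) in 100 mM KPO4, compound preincubated 10 min, then NADPH regeneration system for 60 min at room temperature. Luciferin read by luminescence; normalized to 1.43 uM quinidine.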
# [15] = qHTS Assay for Identification of Small Molecule Agonists for Hypoxia Response Element Signaling Pathway (AID 914; active = well fitted activation curve with a large enough effect in the signal ratio, with a control signal flat, not every such curve was filed as active; the % refers to the signal ratio; also: % of control where 0% means no effect); conditions: ME-180 (cervical carcinoma) HRE-bla reporter, beta-lactamase ratio, CoCl2, 17 h; activation: stronger effect = higher value
# Method in brief: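 HRE-bla ME-180 cells with beta-lactamase reporter under hypoxia response element, compounds with EC50 CoCl2 for 17 hours at 37 C. CCF4 substrate, 460nm/530nm emission ratio gave %Activity; AC50 from titration series.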
# Chain of Cytochrome P450 2C19 (Homo sapiens) (P33261 whole entry, looked up): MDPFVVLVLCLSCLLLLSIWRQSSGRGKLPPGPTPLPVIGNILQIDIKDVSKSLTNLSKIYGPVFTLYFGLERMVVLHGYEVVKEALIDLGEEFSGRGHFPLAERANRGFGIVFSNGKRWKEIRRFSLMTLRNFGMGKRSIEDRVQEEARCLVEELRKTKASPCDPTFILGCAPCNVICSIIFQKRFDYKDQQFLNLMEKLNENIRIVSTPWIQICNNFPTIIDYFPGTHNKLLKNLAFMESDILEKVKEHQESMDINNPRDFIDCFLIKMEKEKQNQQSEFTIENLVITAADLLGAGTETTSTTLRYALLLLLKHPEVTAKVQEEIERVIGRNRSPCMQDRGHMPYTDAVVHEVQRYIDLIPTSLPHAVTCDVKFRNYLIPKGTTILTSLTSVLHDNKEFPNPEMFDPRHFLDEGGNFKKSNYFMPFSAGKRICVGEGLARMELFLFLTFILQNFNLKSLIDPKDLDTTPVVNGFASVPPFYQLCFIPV
# Chain of Cytochrome P450 2D6 (Homo sapiens) (P10635 whole entry, looked up): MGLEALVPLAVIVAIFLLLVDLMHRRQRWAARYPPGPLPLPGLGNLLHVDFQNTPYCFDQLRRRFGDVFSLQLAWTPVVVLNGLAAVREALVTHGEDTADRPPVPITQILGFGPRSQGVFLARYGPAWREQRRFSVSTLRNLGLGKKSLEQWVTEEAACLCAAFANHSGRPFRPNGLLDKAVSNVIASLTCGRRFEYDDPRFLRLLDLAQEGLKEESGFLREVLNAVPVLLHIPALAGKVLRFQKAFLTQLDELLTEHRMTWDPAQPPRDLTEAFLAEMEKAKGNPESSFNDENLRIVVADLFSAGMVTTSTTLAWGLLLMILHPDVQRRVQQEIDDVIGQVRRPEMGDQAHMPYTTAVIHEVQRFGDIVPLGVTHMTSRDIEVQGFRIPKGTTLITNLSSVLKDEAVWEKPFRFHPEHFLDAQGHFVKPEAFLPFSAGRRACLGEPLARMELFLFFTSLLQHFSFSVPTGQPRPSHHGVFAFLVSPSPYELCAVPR
# Chain of Glucocorticoid receptor (Homo sapiens) (P04150 whole entry, looked up, the tested form may be a part): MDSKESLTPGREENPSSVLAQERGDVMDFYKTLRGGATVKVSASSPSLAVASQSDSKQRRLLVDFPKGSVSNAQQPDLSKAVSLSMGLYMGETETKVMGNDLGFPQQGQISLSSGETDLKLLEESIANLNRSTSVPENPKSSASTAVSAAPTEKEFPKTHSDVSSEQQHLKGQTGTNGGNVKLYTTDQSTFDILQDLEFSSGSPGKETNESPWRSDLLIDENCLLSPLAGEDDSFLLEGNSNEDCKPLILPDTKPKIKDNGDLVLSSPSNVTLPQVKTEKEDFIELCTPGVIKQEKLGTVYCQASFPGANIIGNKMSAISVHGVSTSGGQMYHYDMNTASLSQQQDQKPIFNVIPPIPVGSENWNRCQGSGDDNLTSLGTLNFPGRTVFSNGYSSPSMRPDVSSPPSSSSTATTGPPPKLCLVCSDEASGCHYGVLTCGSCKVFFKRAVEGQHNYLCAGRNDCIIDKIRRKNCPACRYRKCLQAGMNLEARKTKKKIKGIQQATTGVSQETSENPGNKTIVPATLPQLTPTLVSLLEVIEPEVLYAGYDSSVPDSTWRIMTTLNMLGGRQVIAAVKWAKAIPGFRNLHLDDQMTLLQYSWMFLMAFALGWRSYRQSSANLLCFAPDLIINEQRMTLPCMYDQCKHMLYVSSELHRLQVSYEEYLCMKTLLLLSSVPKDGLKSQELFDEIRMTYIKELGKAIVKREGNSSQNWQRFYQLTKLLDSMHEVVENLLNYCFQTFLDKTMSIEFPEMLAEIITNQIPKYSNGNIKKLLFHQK
# Chain of 3',5'-cyclic-AMP phosphodiesterase 4B (Homo sapiens) (Q07343 whole entry, looked up): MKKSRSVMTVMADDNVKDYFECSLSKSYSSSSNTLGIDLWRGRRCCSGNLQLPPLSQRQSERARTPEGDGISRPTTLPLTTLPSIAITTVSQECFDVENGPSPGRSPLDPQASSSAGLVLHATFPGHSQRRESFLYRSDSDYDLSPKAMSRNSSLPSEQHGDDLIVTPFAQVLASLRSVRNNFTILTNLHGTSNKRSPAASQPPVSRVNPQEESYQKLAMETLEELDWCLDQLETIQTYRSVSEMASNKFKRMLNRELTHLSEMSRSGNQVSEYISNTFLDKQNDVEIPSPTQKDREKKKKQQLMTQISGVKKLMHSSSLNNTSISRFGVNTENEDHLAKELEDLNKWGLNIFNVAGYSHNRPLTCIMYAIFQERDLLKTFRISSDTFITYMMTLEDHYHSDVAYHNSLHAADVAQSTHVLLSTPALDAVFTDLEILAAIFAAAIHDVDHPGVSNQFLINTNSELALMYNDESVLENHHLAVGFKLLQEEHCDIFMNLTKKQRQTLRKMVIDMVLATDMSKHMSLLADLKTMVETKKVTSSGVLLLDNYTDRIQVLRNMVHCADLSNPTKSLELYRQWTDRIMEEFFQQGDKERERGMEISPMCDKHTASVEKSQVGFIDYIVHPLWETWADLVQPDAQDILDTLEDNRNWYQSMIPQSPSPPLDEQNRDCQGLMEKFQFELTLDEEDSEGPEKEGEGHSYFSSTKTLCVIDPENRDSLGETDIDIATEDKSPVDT
# Chain of Cytochrome P450 3A4 (Homo sapiens) (P08684 whole entry, looked up): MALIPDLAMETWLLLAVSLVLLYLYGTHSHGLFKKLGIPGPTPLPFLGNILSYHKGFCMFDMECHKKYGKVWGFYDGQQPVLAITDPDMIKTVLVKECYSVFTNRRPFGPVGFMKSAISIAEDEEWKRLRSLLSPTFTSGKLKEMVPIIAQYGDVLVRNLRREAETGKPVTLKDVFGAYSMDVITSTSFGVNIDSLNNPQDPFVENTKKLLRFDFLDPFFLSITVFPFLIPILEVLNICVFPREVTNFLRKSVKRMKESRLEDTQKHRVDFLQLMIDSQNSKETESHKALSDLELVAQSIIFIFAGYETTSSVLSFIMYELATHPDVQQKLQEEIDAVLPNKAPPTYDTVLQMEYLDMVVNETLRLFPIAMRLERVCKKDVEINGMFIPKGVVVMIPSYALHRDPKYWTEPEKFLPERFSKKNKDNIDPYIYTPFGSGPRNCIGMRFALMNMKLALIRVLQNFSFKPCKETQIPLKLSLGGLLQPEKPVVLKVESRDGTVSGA
# Chain of Cytochrome P450 1A2 (Homo sapiens) (P05177 whole entry, looked up): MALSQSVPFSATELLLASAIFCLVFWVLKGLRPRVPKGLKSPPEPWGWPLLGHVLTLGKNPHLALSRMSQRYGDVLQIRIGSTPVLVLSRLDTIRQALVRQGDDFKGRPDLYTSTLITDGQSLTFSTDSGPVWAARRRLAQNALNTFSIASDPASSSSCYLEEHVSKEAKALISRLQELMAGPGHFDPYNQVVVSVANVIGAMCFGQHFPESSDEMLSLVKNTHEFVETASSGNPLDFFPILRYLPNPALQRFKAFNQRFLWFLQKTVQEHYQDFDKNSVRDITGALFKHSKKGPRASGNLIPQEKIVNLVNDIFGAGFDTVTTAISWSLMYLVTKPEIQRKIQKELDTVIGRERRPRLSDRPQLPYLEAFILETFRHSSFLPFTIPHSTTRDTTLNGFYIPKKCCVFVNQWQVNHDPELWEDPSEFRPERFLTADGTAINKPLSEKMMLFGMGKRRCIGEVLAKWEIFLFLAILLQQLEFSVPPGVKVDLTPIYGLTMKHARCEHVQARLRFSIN
# Chain of Cytochrome P450 2C9 (Homo sapiens) (P11712 whole entry, looked up): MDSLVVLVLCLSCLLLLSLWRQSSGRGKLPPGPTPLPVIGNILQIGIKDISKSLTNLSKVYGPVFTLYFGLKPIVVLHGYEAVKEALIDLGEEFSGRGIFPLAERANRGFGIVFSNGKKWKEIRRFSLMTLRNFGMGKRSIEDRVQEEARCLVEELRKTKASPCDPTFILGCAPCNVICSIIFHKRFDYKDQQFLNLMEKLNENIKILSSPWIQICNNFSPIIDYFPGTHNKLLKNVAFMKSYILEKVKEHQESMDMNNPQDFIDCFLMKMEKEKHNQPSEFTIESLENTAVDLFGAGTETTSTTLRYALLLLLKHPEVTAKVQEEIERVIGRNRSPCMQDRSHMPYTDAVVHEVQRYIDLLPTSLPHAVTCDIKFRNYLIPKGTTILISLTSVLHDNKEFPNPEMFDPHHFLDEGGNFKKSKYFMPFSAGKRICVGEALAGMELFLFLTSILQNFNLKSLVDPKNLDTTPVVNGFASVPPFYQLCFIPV
# Chain of Lysosomal acid glucosylceramidase (Homo sapiens) (P04062 whole entry, looked up): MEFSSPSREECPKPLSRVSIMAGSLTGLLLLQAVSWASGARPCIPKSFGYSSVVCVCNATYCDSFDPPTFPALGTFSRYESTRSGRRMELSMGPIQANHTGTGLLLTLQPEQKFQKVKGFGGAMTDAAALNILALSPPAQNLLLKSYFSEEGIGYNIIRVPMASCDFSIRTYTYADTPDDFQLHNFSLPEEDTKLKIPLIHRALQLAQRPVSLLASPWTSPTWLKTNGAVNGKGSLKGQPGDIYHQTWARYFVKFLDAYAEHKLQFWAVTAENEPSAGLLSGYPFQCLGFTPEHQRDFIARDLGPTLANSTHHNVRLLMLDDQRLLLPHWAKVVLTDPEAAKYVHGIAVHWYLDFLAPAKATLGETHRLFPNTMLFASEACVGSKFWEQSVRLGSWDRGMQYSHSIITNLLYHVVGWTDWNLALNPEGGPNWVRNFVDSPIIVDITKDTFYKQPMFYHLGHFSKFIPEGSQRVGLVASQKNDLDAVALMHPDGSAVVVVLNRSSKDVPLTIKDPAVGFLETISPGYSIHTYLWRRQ
SMILES,Potency [1],"activity change, negative = inhibition [2]",Potency [3],"activity change, negative = inhibition [4]","activity, negative = inhibition [5]",Potency [6],Potency [7],Potency [8],Potency [9],Potency [10],Potency [11],Potency [12],Potency [13],"activity change, negative = inhibition [3]","activity change, negative = inhibition [11]",Potency [14],activation [15]
CC(C)CO[C@H](c1ccc2c(c1)OCO2)[C@H](C)Br,> 11.4 µM,-13.4%,631 nM (active),-8.77%,7%,> 46 µM,> 9.22 µM,inactive,inactive,2 µM (active),3.16 µM (active),inactive,0.0631 µM (active),–,–,–,–
O=C1c2ccccc2N[C@H](c2cc(Cl)cc(Cl)c2O)N1CCc1ccccn1,> 11.4 µM,-16.9%,–,5.29%,-24.9%,> 46 µM,> 9.22 µM,inactive,inactive,3.16 µM (active),0.794 µM (active),inactive,3.98 µM (active),5.8% [at 2.29 µM],–,–,–
O=C(O)CCc1nc(-c2ccccc2-n2cccc2)no1,> 11.4 µM,-5.29%,–,8.59%,-0.807%,> 46 µM,> 9.22 µM,inactive,inactive,–,2.51 µM (active),–,–,-17.3% [at 2.29 µM],–,–,–
O=S(=O)(O)c1cc(O)c2c(N=Cc3ccccc3O)cc(S(=O)(=O)O)cc2c1,> 11.4 µM,-14.5%,–,8.24%,-1.77%,> 46 µM,> 9.22 µM,inactive,inactive,3.16 µM (active),–,–,1.58 µM (active),-23.7% [at 2.29 µM],–,–,–
O=C(O)CC(CC(=O)O)n1cccc1,> 11.4 µM,5.34%,inactive,8.97%,-7.74%,> 46 µM,> 9.22 µM,inactive,inactive,inactive,–,–,inactive,–,-36.6% [at 11.4 µM],inactive,–
Cn1c(=O)c2[nH]c(SCc3ccccn3)nc2n(C)c1=S,> 11.4 µM,-5.29%,12.6 nM (active),13%,-3.9%,> 46 µM,> 9.22 µM,inactive,inactive,3.16 µM (active),3.98 µM (active),inactive,–,–,–,inactive,–
C[C@H]1C[C@@H]2[C@H]3CCC4=CC(=O)C=C[C@@]4(C)[C@]3(Cl)[C@@H](Cl)C[C@]2(C)[C@]1(O)C(=O)COP(=O)(O)O,> 11.4 µM,-4.94%,inactive,9.07%,2.85%,0.0275 µM (active),7.37 µM (active),inactive,inactive,inactive,–,–,inactive,–,–,inactive,–
Oc1cccc2ccc(SSc3ccc4cccc(O)c4n3)nc12,> 11.4 µM,1.21%,3160 nM (active),-22.6%,-15.4%,> 46 µM,> 9.22 µM,inactive,inactive,1.58 µM (active),–,inactive,3.16 µM (active),–,–,–,–
N=C(N)SCCN1CCCCC1,> 11.4 µM,10.8%,inactive,0.176%,-0.606%,> 46 µM,> 9.22 µM,inactive,inactive,inactive,–,–,inactive,–,-31.7% [at 11.4 µM],inactive,–
CC1=C/C(=N/O)C([C@H]2C=C(C)CC(C)(C)[C@@H]2O)C(C)(C)C1 (stereo not given in full),> 11.4 µM,-3.8%,inactive,-18%,0.535%,> 46 µM,> 9.22 µM,inactive,inactive,2.51 µM (active),–,–,1.58 µM (active),–,–,–,–
COc1ccc(C[C@@H]2C(=O)N[C@H](C)C(=O)N(C)[C@@H]3Cc4ccc(cc4)Oc4cc(ccc4O)C[C@H](C(=O)N[C@@H](C)C(=O)N[C@H](C)C(=O)N2C)N(C)C3=O)cc1,> 11.4 µM,-121% (active),inactive,-132% (active),-104% (active),> 46 µM,> 9.22 µM,inactive,inactive,–,3.98 µM (active),inactive,–,–,–,–,–
COc1ccc([C@@H](Nc2ccccn2)c2cc(C(C)(C)C)cc(C(C)(C)C)c2O)cc1,> 11.4 µM,-15.8%,–,-8.5%,-15.2%,> 46 µM,> 9.22 µM,inactive,inactive,2.51 µM (active),–,inactive,2.51 µM (active),1.2% [at 2.29 µM],–,–,3.06%
